Test [1] has as its target Acetylcholinesterase (Homo sapiens) (UniProt P22303). Nature of the test: Acetylcholinesterase (AChE) small molecule antagonists: colormetric cell-based qHTS assay (AID 1347395). Also: nearly all actives have a fitted effect of over 30% in size. Summed up: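 In this cell-based qHTS, attached SH-SY5Y cells were treated with test chemicals for 30 min, after which acetylthiocholine hydrolysis was followed by DTNB colour development over 90 min at 37 C.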
A general note: qHTS replaces the single test concentration by a dilution series.

The target is the same in test [2]. Nature of the test: Acetylcholinesterase (AChE) small molecule antagonists: enzyme-based qHTS assay (AID 1347397). Also: nearly all actives have a fitted effect of over 55% in size. To be noted: Potency: AChE enzyme activity inhibition; outcome: AChE enzyme activity inhibition. The gist of the method:
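First, recombinant human AChE (50 mU/mL as dispensed) received test compound or DMSO. Second, plates stood 30 min at room temperature. Third, DTNB and acetylthiocholine were added, followed by 10 min at room temperature and colorimetric detection.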

Test [3] shares this target. Nature of the test: Acetylcholinesterase (AChE) small molecule antagonists: fluorescence cell-based qHTS assay (AID 1347398). Also: nearly all actives have a fitted effect of over 50% in size. Particulars: Potency: AChE activity; outcome: AChE activity. The gist of the method: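 Homogeneous quantitative HTS format. SH-SY5Y cells seeded at 2,000 per well settle overnight at 37 C. Compound pretreatment runs 30 min (37 C, 5% CO2); substrate/probe mix then reacts 40 min at RT before reading 490/520 nm.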

Test [4] shares this target. Nature of the test: Acetylcholinesterase (AChE) small molecule antagonists: enzyme-based qHTS assay with human liver microsomes (AID 1347399). Also: nearly all actives have a fitted effect of over 60% in size. To be noted: Potency: qHTS inhibition; outcome: qHTS inhibition. The gist of the method: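 Recombinant human AChE (50 mU/mL in the enzyme mix) and human liver microsomes (0.25 mg/mL final) were preincubated with compound and NADPH (0.25 mg/mL final) for 30 min at 37 C. Acetylthiocholine/DTNB was then added; thiocholine was read colorimetrically after 10 min at room temperature.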

Values without a mark were called inactive. Records with an inconclusive call do not appear. Active and inactive are the calls of the source. Calls follow the shape of the full dose curve.
% is scaled to controls: 0 for no effect and ±100 for the full control effect; potency is read from the fitted curve at half-maximal effect.

Sequence of Acetylcholinesterase (Homo sapiens) (P22303 whole entry, looked up): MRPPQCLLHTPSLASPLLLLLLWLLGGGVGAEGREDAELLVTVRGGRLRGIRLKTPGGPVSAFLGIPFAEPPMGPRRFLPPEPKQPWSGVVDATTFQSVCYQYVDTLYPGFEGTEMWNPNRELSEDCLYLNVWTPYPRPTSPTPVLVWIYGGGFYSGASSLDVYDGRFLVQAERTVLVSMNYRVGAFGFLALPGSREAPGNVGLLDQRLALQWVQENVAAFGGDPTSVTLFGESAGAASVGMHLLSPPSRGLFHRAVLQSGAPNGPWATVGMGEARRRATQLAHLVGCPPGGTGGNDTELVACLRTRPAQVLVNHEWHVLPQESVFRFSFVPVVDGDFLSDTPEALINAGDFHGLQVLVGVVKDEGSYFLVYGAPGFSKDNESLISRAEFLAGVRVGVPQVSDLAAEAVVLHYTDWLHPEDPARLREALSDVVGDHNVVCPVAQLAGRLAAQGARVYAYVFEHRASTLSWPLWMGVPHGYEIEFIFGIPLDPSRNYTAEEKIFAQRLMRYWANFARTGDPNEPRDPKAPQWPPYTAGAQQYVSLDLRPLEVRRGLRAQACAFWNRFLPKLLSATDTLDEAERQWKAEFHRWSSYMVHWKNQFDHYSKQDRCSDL

Consider `COC(=O)[C@@H]1[C@H]2C[C@H]3c4[nH]c5ccccc5c4CCN3C[C@@H]2CC[C@@H]1O`, for which the Potency entry in test [1], in test [2], in test [3] and in test [4] was “inactive” throughout.

In the case of `CC(C)(C)c1cc(CO)cc(C(C)(C)C)c1O`, the Potency entry in test [1], in test [2], in test [3] and in test [4] was “inactive” throughout.

On to `C=C(C)[C@H]1CC=C(C)CC1`, for which the Potency result in test [1], in test [2], in test [3] and in test [4] was “inactive” in each case.

With `CC/C=C\CC/C=C/CO`, the Potency result in test [1], in test [2], in test [3] and in test [4] was “inactive” throughout.

As to `O=C(O)CNC(=O)c1ccc([N+](=O)[O-])cc1`, the Potency entry in test [1], in test [2], in test [3] and in test [4] was “inactive” each time.

Turning to `CCC1(CO)COCOC1`, the Potency result in test [1], in test [2], in test [3] and in test [4] was “inactive” in each case.

On to `O=C(O)c1cccc(C(=O)O)c1C(=O)O`, for which the Potency result in test [1], in test [2], in test [3] and in test [4] was “inactive” throughout.

Take `O=CC(=O)c1ccccc1`: the Potency in test [1] is 2 µM (active); in test [2] it was 5.03 µM (active); in test [3], 0.283 µM (active); in test [4], 35.6 µM (active).

For the molecule `CCCCCc1ccc(O)cc1`, the Potency entry in test [1], in test [2], in test [3] and in test [4] was “inactive” throughout.

As to `CC(C)(C)c1cc(CCC(=O)OCCSCCOC(=O)CCc2cc(C(C)(C)C)c(O)c(C(C)(C)C)c2)cc(C(C)(C)C)c1O`, the Potency entry in test [1], in test [2], in test [3] and in test [4] was “inactive” in each case.

As for `O=C(C1CCCCC1)N1CC(=O)N2CCCc3ccccc3C2C1` (stereo unspecified), the Potency result in test [1], in test [2], in test [3] and in test [4] was “inactive” each time.

With `CN=C(NC#N)NCCSCc1csc(N=C(N)N)n1`, the Potency result in test [1], in test [2], in test [3] and in test [4] was “inactive” in each case.

As for `COc1nc(C)nc(Cl)c1NC1=NCCN1`, the Potency entry in test [1], in test [2], in test [3] and in test [4] was “inactive” throughout.

For `Cc1nc(-c2ccc3c(c2)CCN(CCC2CCC(NC(=O)/C=C/c4ccc(F)cc4)CC2)CC3)no1` (stereo unspecified), the Potency result in test [1], in test [2], in test [3] and in test [4] was “inactive” each time.

Turning to `CCCCCCCCCCCCCOP(=O)(O)O`, the Potency entry in test [1], in test [2], in test [3] and in test [4] was “inactive” in each case.

For the molecule `O=C(O)c1cccc(Cl)n1`, the Potency result in test [1], in test [2], in test [3] and in test [4] was “inactive” each time.

On to `CCCCN1CCCC1C(=O)Nc1c(C)cc(C)cc1C` (stereo unspecified), for which the Potency entry in test [1], in test [2], in test [3] and in test [4] was “inactive” in each case.

For `Nc1ncnc2c1ncn2[C@H]1CC[C@@H](CO)O1`, the Potency entry in test [1], in test [2], in test [3] and in test [4] was “inactive” each time.

Regarding `CCCC(C)C(O)CC` (stereo unspecified), the Potency result in test [1], in test [2], in test [3] and in test [4] was “inactive” each time.

On to `CCCCOc1ccc(CC(=O)NO)cc1`, for which the Potency result in test [1], in test [2], in test [3] and in test [4] was “inactive” throughout.

Consider `O=C(O)c1cc(=O)c2ccccc2o1`, for which the Potency entry in test [1], in test [2], in test [3] and in test [4] was “inactive” each time.

`O=C(O)c1ccccc1-c1ccc(C(F)(F)F)cc1`: the Potency entry in test [1], in test [2], in test [3] and in test [4] was “inactive” each time.

Consider `COc1cc2nc(Cl)nc(N)c2cc1OC`, for which the Potency result in test [1], in test [2], in test [3] and in test [4] was “inactive” throughout.

Turning to `OCCC(F)(F)C(F)(F)C(F)(F)C(F)(F)C(F)(F)C(F)(F)C(F)(F)C(F)(F)F`, the Potency result in test [1], in test [2], in test [3] and in test [4] was “inactive” in each case.

On to `CCCCCCCCN1CCCC1=O`, for which the Potency result in test [1], in test [2], in test [3] and in test [4] was “inactive” throughout.

For `CCNC(=O)NCc1cccc(Cl)c1`, the Potency entry in test [1], in test [2], in test [3] and in test [4] was “inactive” in each case.

Consider `Cc1ccccc1N=C(N)N=C(N)N`, for which the Potency result in test [1], in test [2], in test [3] and in test [4] was “inactive” in each case.

As to `Nc1nc(CC(=O)O)cs1`, the Potency result in test [1], in test [2], in test [3] and in test [4] was “inactive” each time.

`CCC1=C(C)CN(C(=O)NCCc2ccc(S(=O)(=O)NC(=O)NC3CCC(C)CC3)cc2)C1=O` (stereo unspecified): the Potency result in test [1], in test [2], in test [3] and in test [4] was “inactive” in each case.

For `Nc1c(Br)cc([N+](=O)[O-])cc1Br`, the Potency entry in test [1], in test [2], in test [3] and in test [4] was “inactive” in each case.

Take `CCCCCCOc1ccccc1C(N)=O`: the Potency result in test [1], in test [2], in test [3] and in test [4] was “inactive” each time.

As to `COC(=O)c1ccc(I)cc1S(=O)(=O)NC(=O)Nc1nc(C)nc(OC)n1`, the Potency entry in test [1], in test [2], in test [3] and in test [4] was “inactive” each time.

Take `C/C=C(\C)C#N`: the Potency entry in test [1], in test [2], in test [3] and in test [4] was “inactive” in each case.

On to `CCCCCCCCCCCCCC(=O)OCC(O)CO` (stereo unspecified), for which the Potency entry in test [1], in test [2], in test [3] and in test [4] was “inactive” each time.

On to `CCCCCCCCCC#N`, for which the Potency result in test [1], in test [2], in test [3] and in test [4] was “inactive” in each case.

As to `Cc1nc2ccccc2n1Cc1ccc(Cl)cc1`, the Potency entry in test [1], in test [2], in test [3] and in test [4] was “inactive” in each case.

For `CC(=O)CC(N)=O`, the Potency entry in test [1], in test [2], in test [3] and in test [4] was “inactive” in each case.

For the molecule `Cc1c(N=C=O)cccc1N=C=O`, the Potency entry in test [1], in test [2], in test [3] and in test [4] was “inactive” in each case.

For `O=C(O)c1ccc2c(c1)nc(C(=O)NC1CCN(C3CC3)CC1)n2Cc1cc(-c2ccc(Cl)s2)on1`, the activity, negative = inhibition in test [1] was -6.96% [at 23.6 µM]. For the same molecule, the activity change, negative = inhibition in test [2] was 2.26% [at 23.6 µM]; in test [3], -24.8% [at 23.8 µM]; in test [4], 0.834% [at 23.6 µM].

In the case of `Cc1cc(C)cc([N+](=O)[O-])c1`, the Potency result in test [1], in test [2], in test [3] and in test [4] was “inactive” each time.

Turning to `O=C(O)/C=C/c1ccc(O)c(O)c1`, the Potency entry in test [1], in test [2], in test [3] and in test [4] was “inactive” throughout.

With `O=C(/C=C/c1ccc(O)c(O)c1)O[C@@H]1C[C@](O)(C(=O)O)C[C@@H](O)[C@H]1O`, the Potency entry in test [1], in test [2], in test [3] and in test [4] was “inactive” in each case.

Regarding `c1ccc2c(c1)ccc1c3ccccc3ccc21`, the Potency entry in test [1], in test [2], in test [3] and in test [4] was “inactive” in each case.

Take `C1C[C@@H]2[C@H]3CC[C@H](C3)[C@@H]2C1`: the Potency entry in test [1], in test [2], in test [3] and in test [4] was “inactive” each time.
